For this assay, the target named is Sphingosine 1-phosphate receptor 1 (Homo sapiens) (UniProt P21453). Description: S1P1 agonists and agonism potentiators, primary screen, cell-based, primary and confirmation screens, CRE-bla reporter (AID 449).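 Further: forskolin at 4 µM as EC80 and the EC20 agonist is SEW2871; 100% = SEW2871 at its EC100 plus forskolin at EC80.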 The conditions noted are these: S1P1 CRE-bla cells, forskolin, beta-lactamase FRET, potentiator mode, at 9.5 µM, stronger effect = higher value, 100% = saturating reference agonist, 0% = basal, S1P1 agonist co-added at EC20, 2 nM.

The mark [1] stands for this setting: measured here: confirmation screen, triplicate average.

Results on 60 compounds are retold here after PubChem BioAssay AID449 (The Scripps Research Institute Molecular Screening Center, 2006).

Among all 56,000 compounds or so, about 320 (0.57%) were called active.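 How the source made its calls: active means activation above a cutoff set at the mean activation of all tested compounds plus 3 SD (cut at about 54% in these data); inactive means the rest, inconclusive results apart.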 For the sample, actives were picked, then their nearest neighbours and some compounds at random.

Chain of Sphingosine 1-phosphate receptor 1 (Homo sapiens) (P21453 whole entry, looked up): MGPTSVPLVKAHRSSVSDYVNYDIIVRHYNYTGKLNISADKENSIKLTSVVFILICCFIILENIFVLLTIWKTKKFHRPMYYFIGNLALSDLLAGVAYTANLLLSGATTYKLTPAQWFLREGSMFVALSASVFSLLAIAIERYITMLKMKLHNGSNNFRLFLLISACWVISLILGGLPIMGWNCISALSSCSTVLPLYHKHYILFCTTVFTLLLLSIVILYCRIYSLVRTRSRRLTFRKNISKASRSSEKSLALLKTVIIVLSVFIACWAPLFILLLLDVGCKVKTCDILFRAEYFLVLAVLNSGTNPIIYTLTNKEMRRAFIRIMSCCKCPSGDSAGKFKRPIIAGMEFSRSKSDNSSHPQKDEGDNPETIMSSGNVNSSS

Consider `O=S(N1CCCCCC1)C12CC3CC(CC(C3)C1)C2` (stereo not drawn), for which the activation is -13.3% (inactive). Still for that read-out and setting: for `CCCn1c(O)c(CN2CCCC(C)C2)c(C)c(C#N)c1=O` (stereo not drawn) the value was 1% (inactive). As to `COc1ccc(-n2c(C)cc(C(=O)CSc3nnc(-c4cccs4)o3)c2C)cc1`, the activation is 114% (active). For the same compound, the activation under setting [1] was 111%. For the compound `O=C(Cc1cccs1)N1CCCC(c2nc(-c3ccc(S(=O)(=O)N4CCCC4)cc3)no2)C1` (stereo not drawn), the activation is 18.8% (inactive). As for `O=C(COc1ccc(Cl)cc1)Nc1ccccc1CO`, the activation was 0% (inactive). Regarding `O=S(=O)(NCc1ccccn1)c1ccc(F)cc1`, the activation was -21.3% (inactive). On the same count and under the same terms, for `Cc1c2cn[nH]c(=O)c2c(C)n1Cc1ccc(F)cc1` the value was -6.4% (inactive); for `C=C(Br)CN1CCN(CC(=C)Br)CC1`, -15.8% (inactive); for `COc1ccc2nc(N3CCCC(O)C3)c(C#N)cc2c1` (stereo not drawn), 16.4% (inactive). Same read-out and setting: for `O=C(CCN1C(=O)COc2ccccc21)NCCCN1CCN(c2ccc(F)cc2)CC1` the value was -29.7% (inactive). With `Cc1cccc(NC(=O)COc2ccccc2C)n1`, the activation is 15.3% (inactive). Regarding `CCOC(=O)CSC1=C(C#N)C(c2sccc2C)CC(=O)N1` (stereo not drawn), the activation was -11.6% (inactive). `O=C1CCCN1CCCNc1ncnc2c1[nH]c1ccccc12`: the activation is 6.8% (inactive). Same read-out and setting: as for `Cc1nc(C)c(C(=O)Nc2cccc(C)c2C)o1`, the figure is -15.9% (inactive).

For the compound `O=c1c(-c2ccc3c(c2)OCCO3)c(C(F)(F)F)oc2cc(O)cc(O)c12`, the activation is 84% (active). Besides, the activation under setting [1] turned out to be 95.4%. On to `CN(C)c1ccnc2sc3c(=O)n(Cc4ccccc4)cnc3c12`, for which the activation was 75.3% (active). Further, the activation under setting [1] came to 84.4%. Turning to `COc1ccc(-c2c(C)nn3c(N4CCC(C(=O)N5CCCCC5)CC4)cc(C)nc23)cc1OC`, the activation was -7.7% (inactive).

Consider `Cc1ccsc1C(=O)OCC(=O)c1cc(C)n(CC2CCCO2)c1C` (stereo not drawn), for which the activation was 57% (active). Moreover, the activation under setting [1] is 84.7%.

As to `Cc1nc2ccc(S(=O)(=O)NC(C(=O)N3CCCCCC3)C(C)C)cc2s1` (stereo not drawn), the activation is -9.8% (inactive). As to `CCc1ccccc1NC(=O)c1cccs1`, the activation is -18.1% (inactive). Same read-out and setting: as for `c1ccc(-n2ncc3c2ncn2c(CSc4nc5ccccc5s4)nnc32)cc1`, the figure is -7.8% (inactive). Take `Fc1ccc2nc(N3CCCCC3)sc2c1`: the activation was -23.5% (inactive). Consider `CCCCCCn1c(SCC(=O)c2ccccc2)nc2c1c(=O)[nH]c(=O)n2C`, for which the activation was -26.5% (inactive).

As to `CCN(CC)P(=O)(C(NC(=O)OC)C(F)(F)C(F)(F)C(F)(F)C(F)F)N(CC)CC` (stereo not drawn), the activation is 2.6% (inactive). Still for that read-out and setting: as for `CN1C(=O)CC(N2CCN(c3ccccn3)CC2)C1=O` (stereo not drawn), the figure is -14.2% (inactive); as for `CC12CCC(C(=O)N(CCC#N)CCC#N)(CC1=O)C2(C)C` (stereo not drawn), -0.9% (inactive).

Regarding `CC[C@H]1CN2CCc3cc(OC)c(OC)cc3[C@@H]2C[C@@H]1C[C@H]1NCCc2cc(OC)c(OC)cc21`, the activation was 131% (active). Also, the activation under setting [1] worked out at 101%. Consider `Fc1ccc2[nH]c3c(N4CCN(Cc5ccc6c(c5)OCO6)CC4)ncnc3c2c1`, for which the activation was 106% (active). For the same compound, the activation under setting [1] is 116%.

With `Cc1ccnc(SCCn2c(N(C)Cc3ccccc3)nc3c2c(=O)n(C)c(=O)n3C)n1`, the activation is -31.4% (inactive). On the same count and under the same terms, for `Cc1ccc(C2CC(c3cccc(Br)c3)n3nc(N)nc3N2)cc1` (stereo not drawn) the value was -10.7% (inactive); for `COc1ccc(-n2nc3c(c2NC(=O)Cc2cccc(C)c2)CS(=O)C3)cc1` (stereo not drawn), -1.3% (inactive). Turning to `COc1ccc(C(=O)Nc2nncs2)c(OC)c1`, the activation is -24% (inactive). Still for that read-out and setting: as for `Cc1nc2c(c(=O)n1Cc1ccco1)c1nc3ccccc3nc1n2Cc1ccccc1`, the figure is 2.5% (inactive). Still for that read-out and setting: for `COc1ccc(CCNc2ncnc3nc[nH]c23)cc1OC` the value was -11.4% (inactive); for `c1csc(-c2cn3c(n2)SCC3)c1`, -25.6% (inactive). Turning to `CCOc1ccc2[nH]c(=O)c(CN(CCCO)C(C)=O)cc2c1`, the activation is 2.1% (inactive). On the same count and under the same terms, for `COC(=O)Cc1c(C)c2ccc(OCC(=O)NCc3ccc4c(c3)OCO4)cc2oc1=O` the value was -1.6% (inactive); for `CNC(=O)c1c(NC(=O)c2ccc(S(=O)(=O)N3CCOCC3)cc2)sc2c1CCC2`, -19.6% (inactive). `Cc1cc(NC(=O)CN2CCCCC2C)nc2c1c(=O)oc1ccccc12` (stereo not drawn): the activation is -16.9% (inactive). On to `CC(C)Cc1cc(C(=O)NCCc2ccccc2)no1`, for which the activation was 20.9% (inactive). `Nc1nnc(C2CCCC2)s1`: the activation is -4.9% (inactive). With `COc1ccc(CCNC(=O)CCn2c(=O)oc3ccccc32)cc1OC`, the activation is -30% (inactive). Still for that read-out and setting: as for `COC(=O)c1ccc(S(=O)(=O)c2ccc(C(=O)OC)s2)s1`, the figure is 1.7% (inactive). In the case of `CCOC(=O)C1CCN(c2ncnc3c2oc2ccc(Br)cc23)CC1`, the activation was 3.6% (inactive). Consider `COc1nc(NCc2ccc(Cl)cc2)nc(OC)n1`, for which the activation was -7.3% (inactive). As for `Cc1cc(C)c(S(=O)(=O)NCCCN2CCOCC2)cc1Br`, the activation is 3.7% (inactive). On to `COc1ccc(C(=O)Nc2cccnc2)cc1C(=O)Nc1cccnc1`, for which the activation is 5.6% (inactive). Still for that read-out and setting: as for `CC1CCCN(Cc2nc3c(c(=O)n(C)c(=O)n3C)n2Cc2cccc3ccccc23)C1` (stereo not drawn), the figure is 10.7% (inactive); as for `CCOCC(=O)NCc1ccc2c(c1)cc(C)n2C`, -18% (inactive); as for `c1nnc2c3c4c(sc3ncn12)CCC4`, -8.2% (inactive). The same measure, in the same setting: as for `COc1ccccc1N1CCN(Cc2nnnn2CCc2ccccc2)CC1`, the figure is -1.7% (inactive).

With `Cc1ccc(-c2nc(COC(=O)c3c(C)noc3C)cs2)cc1`, the activation is 85.3% (active). Further, the activation under setting [1] amounted to 98.2%. With `Cc1ccccc1OCC(=O)Nc1ccc(N2CCN(C(=O)C(C)C)CC2)c(Cl)c1`, the activation was 92.5% (active). In addition, under setting [1], the activation stood at 68.2%.

Consider `C=CCOc1nc2c(c(=O)n(C)c(=O)n2C)n1Cc1ccc(Cl)cc1Cl`, for which the activation is 2.7% (inactive). The same measure, in the same setting: as for `COC(=O)c1sc(NC(=O)c2csc3c2CCCC3)nc1C`, the figure is 8.7% (inactive). As to `CC1(C)CC(=O)C(C=NCCC2=CCCCC2)=C(O)C1`, the activation was -14.2% (inactive). With `O=C(CSCc1cccs1)N1CCCC1`, the activation was -22.9% (inactive). Same read-out and setting: for `CCc1cc(=O)oc2cc(OCC(=O)N3CCCc4ccccc43)ccc12` the value was -15.5% (inactive). On to `CCOC(=O)C1CCCN(C(=O)C2CCN(c3nnc(-n4cccc4)s3)CC2)C1` (stereo not drawn), for which the activation was -27.3% (inactive).

For `CCOC(=O)c1sc(/N=C/Nc2nc(C)c(C(=O)OCC)s2)nc1C`, the activation is 11.8% (inactive).
